Laboratory results as given in PubChem BioAssay (NCI).
About 83,000 compounds went through this panel and 20% of them were active in at least one assay; those are over-represented in the sample as a whole.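 Negative percent growth values reflect cell death: -40 means 40% of the cells present at the start died, and -100 means all died.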 Activity calls are given as the source filed them. Rule for the calls: active = growth percent below 10; inactive = the rest.

How the values were obtained:
Test in all cases: NCI-60 one-dose screen, 48 h (100 = growth as untreated, 0 = no growth, -100 = all killed)
Settings in all cases: 10 µM unless noted
NCI-H23 lung = tested on: NCI-H23 lung
NCI-H226 lung = tested on: NCI-H226 lung
NCI-H322M lung = tested on: NCI-H322M lung
HOP-62 NSCLC = tested on: HOP-62 NSCLC
NCI-H460 lung = tested on: NCI-H460 lung
HOP-92 NSCLC = tested on: HOP-92 NSCLC
NCI-H522 lung = tested on: NCI-H522 lung
A549/ATCC NSCLC = tested on: A549/ATCC NSCLC
786-0 renal = tested on: 786-0 renal
COLO 205 colon = tested on: COLO 205 colon
DU-145 prostate = tested on: DU-145 prostate
K-562 leukemia = tested on: K-562 leukemia
MALME-3M melanoma = tested on: MALME-3M melanoma
MDA-MB-231 breast = tested on: MDA-MB-231 breast
RXF 393 renal = tested on: RXF 393 renal
SF-268 CNS = tested on: SF-268 CNS
SF-295 CNS = tested on: SF-295 CNS
SF-539 CNS = tested on: SF-539 CNS
UACC-257 melanoma = tested on: UACC-257 melanoma
M14 melanoma = tested on: M14 melanoma

Measured: growth

CN1CCN(c2ccc(NC3=C(Cl)C(=O)c4ncccc4C3=O)cc2C(F)(F)F)CC1
active: HOP-92 NSCLC -76.4% | NCI-H522 lung -49.8% | COLO 205 colon -16.7% | K-562 leukemia 3.72% | MALME-3M melanoma -92.1% | MDA-MB-231 breast 4.49% | RXF 393 renal -71.4% | UACC-257 melanoma -56.8%
inactive: NCI-H23 lung 58.7% | NCI-H226 lung 102% | NCI-H322M lung 98% | HOP-62 NSCLC 114% | NCI-H460 lung 101% | A549/ATCC NSCLC 104% | 786-0 renal 82.6% | DU-145 prostate 96.6% | SF-268 CNS 87.7% | SF-295 CNS 106% | SF-539 CNS 104% | M14 melanoma 39.8%

Cc1cc(C(=O)/C=C/c2ccc[nH]2)ccc1-n1ccc(C(F)(F)F)n1
inactive: NCI-H23 lung 89.5% | NCI-H226 lung 89.8% | NCI-H322M lung 97.5% | HOP-62 NSCLC 106% | NCI-H460 lung 98.9% | HOP-92 NSCLC 104% | A549/ATCC NSCLC 84.9% | 786-0 renal 48.7% | COLO 205 colon 115% | DU-145 prostate 96% | K-562 leukemia 53.3% | MALME-3M melanoma 94.7% | MDA-MB-231 breast 30.6% | RXF 393 renal 21.2% | SF-268 CNS 49.1% | SF-295 CNS 85% | SF-539 CNS 13.5% | UACC-257 melanoma 97.4% | M14 melanoma 90.5%
active: NCI-H522 lung -9.61%

O=C1Nc2cc(-c3ccc(NS(=O)(=O)c4ccccc4)cc3)ccc2/C1=C/c1ccc[nH]1
inactive: NCI-H23 lung 29.9% | NCI-H226 lung 65.9% | NCI-H322M lung 49.6% | HOP-62 NSCLC 106% | NCI-H460 lung 11.4% | HOP-92 NSCLC 95.7% | NCI-H522 lung 76.4% | A549/ATCC NSCLC 86.6% | 786-0 renal 108% | COLO 205 colon 125% | DU-145 prostate 31.8% | K-562 leukemia 61% | MALME-3M melanoma 85.5% | MDA-MB-231 breast 62.9% | RXF 393 renal 104% | SF-268 CNS 92.1% | SF-295 CNS 98.7% | SF-539 CNS 76.2% | UACC-257 melanoma 110% | M14 melanoma 90.1%

CCOC(=O)CSc1nc2ccccc2c(=O)n1Cc1ccc(S(N)(=O)=O)cc1
inactive: NCI-H23 lung 98% | NCI-H226 lung 100% | NCI-H322M lung 99.7% | HOP-62 NSCLC 95.5% | NCI-H460 lung 101% | HOP-92 NSCLC 94.6% | NCI-H522 lung 91.3% | A549/ATCC NSCLC 98% | 786-0 renal 104% | COLO 205 colon 106% | DU-145 prostate 113% | K-562 leukemia 97.1% | MALME-3M melanoma 105% | MDA-MB-231 breast 101% | RXF 393 renal 98.4% | SF-268 CNS 99.2% | SF-295 CNS 99.4% | SF-539 CNS 97.7% | UACC-257 melanoma 101% | M14 melanoma 97%

CCOC(=O)C1=C(C)NC(SCc2cc(=O)oc3ccc(F)cc23)=N[C@@H]1c1cccc2ccccc12
inactive: NCI-H23 lung 94.3% | NCI-H226 lung 103% | NCI-H322M lung 102% | HOP-62 NSCLC 90.8% | NCI-H460 lung 105% | HOP-92 NSCLC 86.7% | NCI-H522 lung 84.8% | A549/ATCC NSCLC 98.9% | 786-0 renal 93.4% | COLO 205 colon 108% | DU-145 prostate 98.5% | K-562 leukemia 79.7% | MALME-3M melanoma 112% | MDA-MB-231 breast 77.7% | RXF 393 renal 117% | SF-268 CNS 94.3% | SF-295 CNS 97.9% | SF-539 CNS 114% | UACC-257 melanoma 109% | M14 melanoma 102%

CC(C)(C)c1ccc(NS(=O)(=O)c2ccc3nc(NC(=O)c4cnccn4)[nH]c3c2)cc1
inactive: NCI-H23 lung 52% | NCI-H226 lung 44.3% | NCI-H322M lung 41.9% | HOP-62 NSCLC 53.4% | HOP-92 NSCLC 36.7% | NCI-H522 lung 20.4% | A549/ATCC NSCLC 38.8% | 786-0 renal 30% | COLO 205 colon 21.7% | DU-145 prostate 34.3% | K-562 leukemia 15.7% | MALME-3M melanoma 31.9% | MDA-MB-231 breast 50.5% | RXF 393 renal 13.5% | SF-268 CNS 37.7% | SF-295 CNS 35% | UACC-257 melanoma 46.7% | M14 melanoma 35.1%
active: NCI-H460 lung 6.16% | SF-539 CNS -0.716%

CCOC(=O)Oc1c(OC)cc(C(=O)c2ccc(OC)c(O)c2OC)cc1OC
active: NCI-H460 lung 8.66% | RXF 393 renal -10.1% | SF-539 CNS -15.7% | M14 melanoma -9.21%
inactive: NCI-H23 lung 37.8% | NCI-H226 lung 54.9% | NCI-H322M lung 46.1% | HOP-62 NSCLC 24% | HOP-92 NSCLC 48.3% | NCI-H522 lung 24% | A549/ATCC NSCLC 25.7% | 786-0 renal 21.2% | COLO 205 colon 89.6% | DU-145 prostate 13.8% | K-562 leukemia 10.8% | MALME-3M melanoma 49.1% | MDA-MB-231 breast 30.8% | SF-268 CNS 48.7% | SF-295 CNS 22.6% | UACC-257 melanoma 47.3%

O=C(Cn1c[n+](CC(=O)c2ccc(-c3ccccc3)cc2)c2ccccc21)Nc1cccc2cccnc12
inactive: NCI-H23 lung 23.8% | NCI-H226 lung 50.4% | NCI-H322M lung 77.2% | HOP-62 NSCLC 43.2% | NCI-H460 lung 28.7% | A549/ATCC NSCLC 59.9% | 786-0 renal 44.4% | DU-145 prostate 36.9% | K-562 leukemia 12.6% | RXF 393 renal 83.7% | SF-268 CNS 20.3% | SF-295 CNS 78.1% | SF-539 CNS 23.6% | UACC-257 melanoma 10.1% | M14 melanoma 28.1%
active: HOP-92 NSCLC -4.57% | NCI-H522 lung 2.6% | COLO 205 colon -61.8% | MALME-3M melanoma 8.16% | MDA-MB-231 breast -7.75%

CCCCCN1C=C/C(=C\C(=O)N2CCCc3ccccc32)c2ccccc21
inactive: NCI-H23 lung 57.5% | NCI-H226 lung 79.3% | NCI-H322M lung 102% | HOP-62 NSCLC 107% | NCI-H460 lung 91.9% | HOP-92 NSCLC 73.5% | NCI-H522 lung 68.5% | A549/ATCC NSCLC 89.4% | 786-0 renal 95.6% | COLO 205 colon 96.8% | DU-145 prostate 94.1% | K-562 leukemia 54.1% | MALME-3M melanoma 86% | MDA-MB-231 breast 97% | RXF 393 renal 99.5% | SF-268 CNS 87.2% | SF-295 CNS 85.7% | SF-539 CNS 97.2% | UACC-257 melanoma 89.8% | M14 melanoma 100%

CN(C)CCn1c2ccc(Br)cc2c2nc3ccccc3nc21
active: COLO 205 colon 9.69%
inactive: NCI-H23 lung 36.1% | NCI-H226 lung 41.9% | NCI-H322M lung 35.2% | HOP-62 NSCLC 25.1% | NCI-H460 lung 12.6% | HOP-92 NSCLC 49.6% | NCI-H522 lung 29.8% | A549/ATCC NSCLC 17.4% | 786-0 renal 33.7% | DU-145 prostate 27% | K-562 leukemia 12.1% | MALME-3M melanoma 51.3% | MDA-MB-231 breast 30.3% | RXF 393 renal 39.4% | SF-268 CNS 43.1% | SF-295 CNS 26.8% | SF-539 CNS 27.3% | UACC-257 melanoma 46% | M14 melanoma 30%

Cc1ccc(-c2[nH][nH]c(=O)c2-c2nc3ccccc3s2)cc1
inactive: NCI-H23 lung 96.2% | NCI-H226 lung 95.1% | NCI-H322M lung 105% | HOP-62 NSCLC 99.2% | NCI-H460 lung 105% | HOP-92 NSCLC 105% | NCI-H522 lung 89.2% | A549/ATCC NSCLC 107% | 786-0 renal 101% | COLO 205 colon 106% | DU-145 prostate 111% | K-562 leukemia 100% | MALME-3M melanoma 96.5% | MDA-MB-231 breast 99.1% | RXF 393 renal 101% | SF-268 CNS 103% | SF-295 CNS 101% | SF-539 CNS 100% | UACC-257 melanoma 104% | M14 melanoma 98.1%

O=C(O)c1ccc(NCc2cn(-c3ccc(C(F)(F)F)cc3)nc2-c2ccc(C(=O)O)cc2)cc1
inactive: NCI-H23 lung 107% | NCI-H226 lung 111% | NCI-H322M lung 106% | HOP-62 NSCLC 101% | NCI-H460 lung 103% | NCI-H522 lung 93.1% | A549/ATCC NSCLC 106% | 786-0 renal 105% | COLO 205 colon 119% | DU-145 prostate 115% | K-562 leukemia 105% | MALME-3M melanoma 127% | MDA-MB-231 breast 111% | RXF 393 renal 112% | SF-268 CNS 97.8% | SF-295 CNS 100% | SF-539 CNS 97% | UACC-257 melanoma 109% | M14 melanoma 106%
active: HOP-92 NSCLC -7.09%

NC(=O)Nc1ccc(-n2cnc3cc(-c4ccc(O)cc4)ccc32)cc1
active: COLO 205 colon -20.8%
inactive: NCI-H23 lung 103% | NCI-H226 lung 110% | NCI-H322M lung 101% | HOP-62 NSCLC 104% | NCI-H460 lung 102% | HOP-92 NSCLC 149% | NCI-H522 lung 73.3% | A549/ATCC NSCLC 96.8% | 786-0 renal 109% | DU-145 prostate 107% | K-562 leukemia 89.3% | MALME-3M melanoma 98.4% | MDA-MB-231 breast 107% | RXF 393 renal 123% | SF-268 CNS 96.3% | SF-295 CNS 97.4% | SF-539 CNS 67.2% | UACC-257 melanoma 112% | M14 melanoma 91.6%

COc1cc2c(=O)n(CCN)c3c4cc5c(cc4ccc3c2cc1OC)OCO5
active: NCI-H226 lung -66% | NCI-H322M lung -72.1% | HOP-62 NSCLC -51.2% | NCI-H460 lung -76.5% | NCI-H522 lung -7.78% | A549/ATCC NSCLC -76.5% | 786-0 renal -79.3% | COLO 205 colon -0.566% | DU-145 prostate -83.2% | K-562 leukemia -55% | MALME-3M melanoma -72.3% | MDA-MB-231 breast -81.7% | RXF 393 renal -76.8% | SF-268 CNS -59.6% | SF-539 CNS -75.9% | M14 melanoma -50.8%
inactive: NCI-H23 lung 14.2% | HOP-92 NSCLC 49.6% | SF-295 CNS 25% | UACC-257 melanoma 33.8%

COc1cc(/C(C)=C(\c2ccc(Cl)cc2)c2ccc(OCCN(C)C)cc2)ccc1F
inactive: NCI-H23 lung 76.5% | NCI-H226 lung 91% | NCI-H322M lung 69% | HOP-62 NSCLC 87.6% | HOP-92 NSCLC 44.6% | NCI-H522 lung 80.2% | A549/ATCC NSCLC 63.4% | 786-0 renal 65.7% | DU-145 prostate 67.9% | MDA-MB-231 breast 50.8% | RXF 393 renal 60.5% | SF-268 CNS 70.8% | SF-295 CNS 89.7% | SF-539 CNS 71.7% | M14 melanoma 31.5%
active: NCI-H460 lung 7.61% | COLO 205 colon -33.8% | K-562 leukemia 8.38% | MALME-3M melanoma -7.62% | UACC-257 melanoma -4.66%
